Pol iota inh = qHTS for Inhibitors of Polymerase Iota; DNA polymerase iota (Homo sapiens), Q9UNA4; Pol iota fluorescent replication assay, 10 min; Potency, µM (doses to about 115 µM), inactives show at the highest dose activity, negative = inhibition, usual class: inhibitors; 390,000 compounds, 1% hits; AID 588590, 2011; further: potency means the concentration at half of the fitted maximal effect
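Pol iota at 10 nM preincubated 15 min with compounds at room temperature; reaction started with fluorescent substrate, 50 nM final. Fluorescence read kinetically at 0 and 10 min; buffer-only wells as negative control.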
PI4K2A block = qHTS for small molecular inhibitors of PI4K2A; Phosphatidylinositol 4-kinase type 2-alpha (Homo sapiens), Q9BTU6; AID 1346378, 2018; 420,000 compounds, 0.13% hits; purified PI4K2A, ADP-Glo luminescence, 1 h; stronger effect = lower value; activity change, negative = inhibition, % at 76.9 µM; in the data active means activity change below about -50%; inconclusive means mostly about -30% to -49%;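 further: -100% = wells without enzyme as full effect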
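PI4K2A activity was measured by ADP-Glo luminescence: enzyme (4 ug/mL stock) and phosphatidylinositol (1.2 mM stock) in Tris pH 7.5/MgCl2/EGTA/Triton X-100 buffer were reacted with ATP (300 microM stock) for one hour at ambient temperature.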
PI5P4K alpha inh = qHTS for Inhibitors of phosphatidylinositol 5-phosphate 4-kinase (PI5P4K). PI5P4Kalpha enzyme, ADP-Glo luminescence, 60 min; stronger effect = lower value. max response, %. 330,000 compounds, 1.2% hits. AID 652105, 2013; active means max response of -50% or lower; inconclusive means between -30% and -50%; inactive means -30% or higher; further: value at the top dose of about 77 µM; on the % scale 0 is the no-effect control and ±100 the full control effect
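Human PI5P4Kalpha with substrate in 0.038 M HEPES pH 7.4, 0.28 mM EGTA, 0.1% CHAPS, 5% DMSO; reaction started with 5 microM ATP (final), 60 min at room temperature. ADP formed read by ADP-Glo luminescence.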
Pol eta inh = qHTS for Inhibitors of Polymerase Eta. recombinant Pol eta, fluorescent DNA replication assay. Potency, µM (doses to about 114 µM), for inactives: top-dose activity change, negative = inhibition, most hits filed as inhibitors. 390,000 compounds, 1.2% hits; further: potency means the concentration at half of the fitted maximal effect; on the % scale 0 is the no-effect control and ±100 the full control effect
Target sequence (Q9Y253 whole entry, looked up): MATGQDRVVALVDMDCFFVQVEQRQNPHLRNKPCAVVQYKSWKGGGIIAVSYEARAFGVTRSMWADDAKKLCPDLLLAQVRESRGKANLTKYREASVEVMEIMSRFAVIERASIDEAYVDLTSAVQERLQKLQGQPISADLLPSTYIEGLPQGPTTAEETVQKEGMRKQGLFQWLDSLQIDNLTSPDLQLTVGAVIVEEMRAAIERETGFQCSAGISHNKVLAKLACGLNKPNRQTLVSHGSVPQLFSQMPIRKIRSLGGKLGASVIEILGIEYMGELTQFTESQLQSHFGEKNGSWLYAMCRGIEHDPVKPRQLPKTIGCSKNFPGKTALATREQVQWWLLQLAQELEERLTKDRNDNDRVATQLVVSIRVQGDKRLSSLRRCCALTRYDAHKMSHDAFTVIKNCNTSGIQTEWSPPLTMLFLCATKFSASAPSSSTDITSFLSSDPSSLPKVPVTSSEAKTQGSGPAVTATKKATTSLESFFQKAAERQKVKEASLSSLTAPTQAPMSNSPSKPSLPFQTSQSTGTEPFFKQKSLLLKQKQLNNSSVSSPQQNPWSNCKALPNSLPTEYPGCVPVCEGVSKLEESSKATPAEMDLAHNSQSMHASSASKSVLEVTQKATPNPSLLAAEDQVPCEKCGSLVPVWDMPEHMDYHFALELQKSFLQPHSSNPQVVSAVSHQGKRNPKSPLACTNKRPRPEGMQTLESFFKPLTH
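Pol eta at 10 nM preincubated with compounds 15 min at room temperature; reaction started with fluorescent substrate (50 nM final) and read kinetically at 0 and 10 min.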
POLB inh = qHTS Assay for Inhibitors of DNA Polymerase Beta | P06746 | Pol beta primer extension/strand displacement, fluorescence kinetic | Potency, µM (series often up to 114 µM), without a hit: at the highest dose activity change, negative = inhibition, usual class: inhibitors | 340,000 compounds, 1.3% hits; further: potency means the concentration at half of the fitted maximal effect; on the % scale 0 is the no-effect control and ±100 the full control effect
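Reaction started by 50 nM substrate onto compound-treated Pol beta (10 nM, 15 min preincubation, room temperature); plates read at 0 min and 10 min. Normalized concentration-effect data fitted by four-parameter Hill equation.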
Pol kappa inh = qHTS for Inhibitors of Polymerase Kappa | 400,000 compounds, 0.53% hits | DNA polymerase kappa (Homo sapiens), Q9UBT6 | Potency, µM (doses to about 107 µM), inactives show at the highest dose activity, negative = inhibition, hits mostly inhibitors | AID 588579, 2011 | purified Pol kappa, fluorescent DNA synthesis assay, 10 min; further: potency means the concentration at half of the fitted maximal effect; on the % scale 0 is the no-effect control and ±100 the full control effect
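Kinetic fluorescence screen: compound preincubated 15 min RT with 10 nM enzyme; 50 nM substrate (final) initiates; reads at 0/10 min.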
ADP-Glo counter = qHTS for Inhibitors of PI5P4K: ADP-Glo counter assay; shares compounds with PI5P4K alpha inh; ADP-Glo detection counter-screen, luciferase luminescence, no enzyme; Potency, µM (top dose mostly 76.9 µM), for the others: at the top dose activity change, negative = inhibition, most hits filed as inhibitors; 1,100 tested, under 10 active; AID 743285, 2014
An asterisk follows results filed as active; ? = inconclusive; · = no result shown; [ ] = dose if it differs, or a comment. The list is not random: actives were taken first. Their share in the collection is about 2.8%. Unless noted, the call rests on the fitted dose curve; in most records, active means well fitted curve in the direction sought with a large enough effect; inconclusive means small, poorly fitted or top-dose-only effect, or another doubt; inactive means no such curve, though single readings can be large; an effect the other way counts as inactive or inconclusive.

SMILES | Pol iota inh | PI4K2A block | PI5P4K alpha inh | Pol eta inh | POLB inh | Pol kappa inh | ADP-Glo counter
CCCCC(=O)OCC(=O)[C@H]1[C@H](C)C[C@H]2[C@@H]3C[C@H](F)C4=CC(=O)C=C[C@]4(C)[C@@]3(F)[C@@H](O)C[C@@]21C | · | 2 | · | · | · | · | ·
COc1cccc(Nc2nc3ccc(OC)cc3s2)c1 | 49% | 7 | 4 | -26% | -6% | -9% | ·
CCC(=O)Nc1ccc(-c2nnc3c4ccccc4c(C)nn23)cc1 | 9% | -2 | · | -11% | 0% | 4% | ·
COC(=O)[C@]12CCCCC=C1N(Cc1cccc3ccccc13)C(=O)[C@H](CC(=O)NCc1ccc(C)o1)C2 | · | -2 | -52* | · | · | · | 2%
CCc1ccc(N2CSC3=C(C#N)C(c4cccs4)CC(=O)N3C2)cc1 (stereo not drawn) | 11µM* | -17 | -68* | ? | ? | 79µM* | -8%
Cc1[nH]n2c(=O)cc(-c3ccc(Cl)cc3)nc2c1-c1ccccc1 | -8% | 2 | · | -13% | -23% | 0% | ·
CN1Cc2cc(C(=O)N3CCC(C4CCNCC4)CC3)ccc2N[C@@H](CC(=O)O)C1=O | · | -12 | · | · | · | · | ·
O=C(OCc1nnc(-c2ccccc2)o1)c1ccc(S(=O)(=O)NCc2ccco2)cc1 | ? | -13 | -54* | 22µM* | 3.5µM* | ? | -3%
Cc1cc(Nc2ccc(C)c(C)c2)n2cnnc2n1 | 3% | -4 | · | -14% | 3% | -9% | ·
CN1CC(=O)NC1=N | · | 4 | · | · | · | · | ·
CS(=O)(=O)c1sc2nc(-c3cccs3)cc(-c3ccccc3)c2c1N | ? | -10 | -52* | 11% | ? | -7% | -11%
CCC(=O)Oc1ccc(C(=O)Nc2c[nH]c(=O)[nH]c2=O)cc1 | 2% | -2 | -53* | -4% | 6% | -4% | -6%
CCOC(=O)c1ccccc1NC(=O)CSc1nc2ncccc2[nH]1 | 15% | 0 | · | -2% | 3% | -2% | ·
Cc1c(C#N)c(N)nc2c3c(sc12)NC(=O)CC3c1ccc(Cl)cc1 (stereo not drawn) | 4% | -1 | -13 | 2% | 41% | -5% | ·
COc1ccc(Nc2nc(OC)nc(OC)n2)cc1 | 16% | -6 | -1 | -3% | -18% | -5% | ·
CNC(=S)N(Cc1cccs1)Cc1cc2ccc(OC)cc2[nH]c1=O | -4% | -5 | -60* | ? | 3% | -16% | 0%
COc1ccc(S(=O)(=O)N2CCCC(C(=O)Nc3cccnc3)C2)cc1Cl (stereo not drawn) | ? | 5 | -50* | 0% | 8% | -12% | -6%
COc1cccc(CNC(=O)CCCn2nc(C)c3sc4ccccc4c3c2=O)c1 | 53% | -2 | · | -17% | -3% | -8% | ·
O=[N+]([O-])c1ccc(-c2cc(-c3ccc(Cl)cc3)n[nH]2)cc1 | -28% | -12 | -69* | ? | ? | -10% | 2%
O=[N+]([O-])c1ccc(/C=C/c2cc(Cl)nc3ccccc23)cc1 | 4% | · | · | · | · | 0% | ·
COc1ccc(C(=O)NC(CCSC)C(=O)N2CCCCCC2)cc1 (stereo not drawn) | 22% | -1 | -76* | -17% | 41% | -2% | -1%
Cc1cc(C)nc(SCc2ccc(C(=O)N/N=C/c3ccc(C(=O)O)cc3)cc2)n1 | 65% | -2 | 4 | 3% | 0% | -11% | ·
O=C(Nc1ccccc1Cl)c1ccc2nccnc2c1 | ? | -15 | -27 | ? | 36% | ? | -5%
COc1ccc(Nc2nc(N)c(C(=O)c3ccc(F)cc3)s2)cc1 | 15% | -2 | -54* | -29% | 5% | -11% | 1%
CCOC(=O)N1CCN(S(=O)(=O)c2ccc3c4c(cccc24)C(=O)N3)CC1 | 123% | -4 | -5 | -19% | 2% | 0% | ·
SMILES | Pol iota inh | PI4K2A block | PI5P4K alpha inh | Pol eta inh | POLB inh | Pol kappa inh | ADP-Glo counter
CCc1ccccc1N(C)C | 26% | · | · | · | · | 12% | ·
CN1CCN(S(=O)(=O)c2ccc(N3CCc4ccccc4C3)nc2)CC1 | 21% | -6 | -69* | -3% | 1% | -8% | -6%
O=C(CCS(=O)(=O)c1ccc(Br)cc1)NCc1ccc(F)cc1 | -83% | -8 | ? | 40µM* | ? | ? | -3%
Cc1nc2ccccc2n1CCC(=O)O | 8% | 0 | 8 | -14% | 15% | -4% | ·
CC(=O)Nc1cccc2ccc(O)cc12 | ? | -3 | -62* | -18% | · | -7% | 2%
CCOC(=O)C1=C(C)N(CCCC(=O)O)C(=O)NC1c1cccc(OC)c1 (stereo not drawn) | 26% | 7 | ? | -3% | · | 5% | ·
CC(=O)Nc1cc(-c2ccc(CO)cc2)cn2c(-c3ccc(F)c(Cl)c3)cnc12 | · | -3 | -54* | · | · | · | 1%
COCCCNc1nc2cc(OC)c(OC)cc2c2nc(-c3ccccc3)nn12 | 28% | -2 | 4 | -14% | 19% | 7% | ·
OC(c1ccc(Cl)c(F)c1)c1ncc(-c2ccc(Oc3ccccc3)cc2)[nH]1 (stereo not drawn) | · | 0 | -57* | · | · | · | -5%
COc1ccc2ccccc2c1/C=N\NC(=O)c1ccc(C)s1 | -3% | -10 | ? | -21% | -3% | -2% | ·
O=C1NC(c2cccs2)Nc2ccccc21 (stereo not drawn) | -8% | -1 | -58* | -15% | -12% | -6% | 2%
O=C(CSc1nnc(-c2cccnc2)n1C1CCCCC1)N1CCCC1 | · | -2 | · | · | · | · | ·
c1ccc2c(c1)ccn2-n1ccc2ccccc21 | 20% | · | · | · | · | -17% | ·
Cc1cc(C(=O)OCC(=O)Nc2c(F)cccc2F)c(C)n1-c1ccccc1 | 5% | -8 | -75* | -5% | -21% | -1% | -5%
O=Cc1cccc(C=O)c1 | -1% | · | · | · | · | -3% | ·

High-throughput results (PubChem)
